Rows were chosen to be rich in hits. Some 14% of all compounds tested hit in one or more screens of this group.
HCV inhibitor: blocks hepatitis C virus; Huh7.5.1 HCVcc-Cre infection, luciferase reporter, 44 h; Potency, µM (highest dose often 41.8 µM), inactives show top-dose activity change, negative = inhibition, actives largely listed as inhibitors; 340,000 tested, 3.4% active; AID 651820; also: potency is read from the fitted curve at half-maximal effect
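Infectious HCV cell culture screen: compound-treated cells (1,000/well, pre-plated 4 h) are infected with HCVcc-Cre at roughly 0.5 moi and grown 44 h. Infection is quantified by luciferase signal after 15 min substrate incubation at room temperature.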
Pf growth 96h: P. falciparum growth inhibition at 96 hours; Potency, µM (doses to about 28.7 µM), inactives show at the highest dose activity change, negative = inhibition, hits mostly inhibitors; AID 504834; P. falciparum luciferase reporter growth, 96 h; 320,000 tested, 6.9% active; also: potency is read from the fitted curve at half-maximal effect
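96 h incubation, 37 C, 5% CO2, of luciferase-reporter P. falciparum-infected RBCs (2% hematocrit, 0.05% parasitemia final) with test compounds; endpoint luminescence.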
Marburg entry inh: blocks Marburg virus binding to or entry into cells | 300,000 tested, 1.8% active | Potency, µM (titrated, usually from 37.8 µM), without a hit: at the highest dose activity change, negative = inhibition, most hits filed as inhibitors | Marburg virus pseudotyped entry inhibition, cell reporter; calls by dose curve; tested in HEK293 cells; also: potency is read from the fitted curve at half-maximal effect
HCMV antiviral: human cytomegalovirus inhibition; HFF cells, HCMV-luciferase reporter, 72 h; hits give low values; activity change, negative = inhibition, % at 57.5 µM; 410,000 tested, 4.5% active; in the data active = activity change below about -60%; inconclusive = no clear call, values can overlap the other calls; inactive = above about -39%
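Luciferase read-out from HCMV-luciferase-infected HFFs (MOI 1 PFU/cell) 72 h post infection at 37C; compounds added after 16 h cell attachment; activity normalized between buffer-only basal and Salinomycin (10uM) inhibitor controls.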
LASV entry inh: Lassa virus entry inhibition | Lassa virus pseudotype entry inhibition, cell reporter | Potency, µM (highest dose often 37.9 µM), for inactives: top-dose activity change, negative = inhibition, most hits filed as inhibitors | 300,000 tested, 1.2% active; calls by dose curve; tested in HEK293 cells; also: potency is read from the fitted curve at half-maximal effect; nearly all actives have a fitted effect of over 50% in size
Pf growth 48h: inhibits P. falciparum growth in the first generation, 48 h. P. falciparum luciferase growth in erythrocytes, 48 h. Potency, µM (doses to about 28.7 µM), without a hit: at the top dose activity change, negative = inhibition, hits mostly inhibitors. 310,000 tested, 5.9% active; also: potency is read from the fitted curve at half-maximal effect
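Compounds are pin-transferred into medium, infected erythrocytes (2% hematocrit, 0.1% parasitemia final) are added, and plates sit one parasite generation at 37 C in 5% CO2. Detection reagent is then added and luminescence measured.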
* hit, by the source's call; [ ] = dose if it differs, or a comment. Unless noted, calls follow the shape of the dose curve; as a rule, active = well fitted inhibition curve with a large enough effect; inconclusive = small, poorly fitted or top-dose-only effect, or another doubt; inactive = no such curve, though single readings can be large or run the other way. % is scaled to controls: 0 for no effect and ±100 for the full control effect.

`O=S(=O)(NC1CCCC1)OCC(Cl)(Cl)Cl` gave HCV inhibitor 0.32µM*, Pf growth 96h 33%, HCMV antiviral -63* and Pf growth 48h 16%.
Cc1cccc(C(=O)Nc2nc3nc(-c4ccccc4)cc(=O)n3[nH]2)c1 was read as Marburg entry inh 23%[46.1 µM], HCMV antiviral 4 and LASV entry inh 1%[46.1 µM].
For CCN(CCNC(=O)CN(C)S(=O)(=O)c1cccc2nsnc12)c1ccccc1 the results were HCV inhibitor -19%, Pf growth 96h 12µM*, Marburg entry inh 12%, HCMV antiviral 27 and LASV entry inh -6%.
COc1ccc(C(=O)C2CCCN(C(=O)Cn3ccc(C)n3)C2)cc1OC (stereo not drawn) was read as HCV inhibitor 20%, Pf growth 96h inconclusive, Marburg entry inh inconclusive, HCMV antiviral 6, LASV entry inh 4%[46.1 µM] and Pf growth 48h -15%.
O=C(Nc1cccc(-c2nnc(-c3ccco3)o2)c1)C(c1ccccc1)c1ccccc1 was read as HCV inhibitor inconclusive, Pf growth 96h 5.2µM*, Marburg entry inh inconclusive, HCMV antiviral -38 and LASV entry inh inconclusive.
Screening O=C(Cn1cnc2c(nnn2Cc2ccccc2)c1=O)N1CCCc2ccccc21 returned HCV inhibitor 17%, Pf growth 96h 12µM*, HCMV antiviral -19 and Pf growth 48h inconclusive.
`CC1=NN(c2ccccc2)C(=O)C1(C)C` gave HCV inhibitor 12%, Pf growth 96h 9.3µM*, Marburg entry inh 16%, HCMV antiviral -15, LASV entry inh -3% and Pf growth 48h 4%.
`COC(=O)C1(CCSC)NC(c2ccc(O)cc2)C2C(=O)N(c3ccc4c(c3)OCCO4)C(=O)C21` (stereo not drawn) gave HCV inhibitor 10%, Pf growth 96h -5%, Marburg entry inh 7%, HCMV antiviral 38, LASV entry inh -1% and Pf growth 48h 33%.
COc1ccc(NC(=O)CSCC(=O)N(C)Cc2ccc(Cl)c(Cl)c2)cc1 was read as HCV inhibitor inconclusive, Pf growth 96h inconclusive, HCMV antiviral 38 and Pf growth 48h 13µM*.
Screening CCCCCCN1C=CC(=C/C=C(\C#N)C(=O)OCC)C=C1 returned HCV inhibitor inconclusive, Pf growth 96h 13µM*, Marburg entry inh 0%, HCMV antiviral -17, LASV entry inh 1% and Pf growth 48h 10µM*.
For O=C(Nc1ccc(-n2ccc(C(F)(F)F)n2)cc1)Nc1cccc(Cl)c1 the results were Pf growth 96h inconclusive, HCMV antiviral -84* and Pf growth 48h inconclusive.
COc1ccccc1N(C)S(=O)(=O)c1ccc(C(=O)N(C)Cc2ccc(Cl)s2)cc1 was read as HCV inhibitor inconclusive, Pf growth 96h inconclusive, Marburg entry inh inconclusive, HCMV antiviral -22, LASV entry inh 11µM* and Pf growth 48h 12µM*.
CCCS(=O)(=O)N1CC(=O)N(c2cccc(Cl)c2C)C(C)(C(=O)NC2CCCC2)C1 (stereo not drawn) was read as HCMV antiviral 0 and LASV entry inh -6%[46.1 µM].
CC(=O)c1cc(C(=O)Nc2ccc(C(=O)O)cc2)oc1C was read as HCV inhibitor 13%, Marburg entry inh inconclusive, HCMV antiviral -7, LASV entry inh 4% and Pf growth 48h 13%.
`O=C(NC1CCCCC1)c1ccc(-c2ccccc2F)o1` gave HCV inhibitor 0.71µM*, Marburg entry inh inconclusive, HCMV antiviral 164 and LASV entry inh inconclusive.
O=C(Nc1ccccc1)c1cnc(N2CCCCC2)c2ccccc12 was read as HCMV antiviral -18 and LASV entry inh inconclusive.
`Cc1c(C(=O)OC(C)C)sc(NC(=O)C2c3ccccc3Oc3ccccc32)c1C(=O)OC(C)C` gave Marburg entry inh inconclusive, HCMV antiviral -3 and LASV entry inh -21%[46.1 µM].
For Cc1c(-c2nc(-c3ccc4c(c3)OCO4)no2)nnn1-c1cccc(C(F)(F)F)c1 the results were HCMV antiviral inconclusive and LASV entry inh -13%[46.1 µM].
Screening CC1(C)OC(=O)C2=C(CC(CCc3ccccc3)OC2c2ccc(Cl)c(Cl)c2)O1 (stereo not drawn) returned HCMV antiviral 1.
CC1=CC(=O)c2ccccc2C1=O was read as HCV inhibitor -6%, Pf growth 96h 15µM*, Marburg entry inh 26%, HCMV antiviral inconclusive, LASV entry inh 4% and Pf growth 48h inconclusive.

Assay outcomes deposited in PubChem BioAssay by National Center for Advancing Translational Sciences (NCATS).
